Laboratory results taken from PubChem BioAssay AID1159580 (chemical genetic matrix, 2015).
The whole screen tested about 5,500 compounds, of which about 2,000 (36%) were called active. Another 18% or so got no clear call; they are omitted. No stated cut-off is given here; in the data, active means normalized growth mostly below about 0.91 (no sharp cut-off); inconclusive means no clear call, values can overlap the other calls; inactive means mostly above about 0.92. The list shows a part of the results.

Assay: chemical genetic growth profiling, strain panel (AID 1159580);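 further: tested at 20 µM; growth read once vehicle control cultures reached saturation at 30 °C; 1 = growth at the plate median or of vehicle wells; lower values mean less growth of the strain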
Conditions: growth OD

Measured: normalized growth

NCC(=O)c1ccccc1
inactive: S. cerevisiae deletion strains, locus YJR075W, strain HOC1, hits give low values 1.05 | S. cerevisiae deletion strains, locus YKL009W, strain mrt4, hits give low values 0.981 | S. cerevisiae deletion strains, locus YKL068W, hits give low values 1 | S. cerevisiae deletion strains, locus YKL085W, strain MDH1 (second series), hits give low values 0.988 | S. cerevisiae deletion strains, locus YKL085W, strain MDH1, hits give low values 0.988 | S. cerevisiae deletion strains, locus YKL160W, strain elf1, hits give low values 1 | S. cerevisiae deletion strains, locus YKL190W, strain CNB1, hits give low values 1.02 | S. cerevisiae deletion strains, locus YKR001C, strain vps1, hits give low values 0.988 | S. cerevisiae deletion strains, locus YKR026C, strain gcn3, hits give low values 1 | S. cerevisiae deletion strains, locus YKR091W, strain srl3, hits give low values 0.997 | S. cerevisiae deletion strains, locus YLL001W, strain dnm1, hits give low values 1 | S. cerevisiae deletion strains, locus YLL026W, hits give low values 1 | S. cerevisiae deletion strains, locus YLL041C, strain sdh2, hits give low values 1 | S. cerevisiae deletion strains, locus YLR027C, strain aat2, hits give low values 0.997 | S. cerevisiae deletion strains, locus YLR039C, strain RIC1, hits give low values 1.03 | S. cerevisiae deletion strains, locus YLR058C, strain SHM2, hits give low values 1.02 | S. cerevisiae deletion strains, locus YLR102C, strain apc9, hits give low values 0.988 | S. cerevisiae deletion strains, locus YLR113W, strain HOG1, hits give low values 1.07 | S. cerevisiae deletion strains, locus YLR221C, strain rsa3, hits give low values 1.02 | S. cerevisiae deletion strains, locus YLR258W, strain gsy2, hits give low values 0.977 | S. cerevisiae deletion strains, locus YLR262C, strain YPT6 (second series), hits give low values 1.03 | S. cerevisiae deletion strains, locus YLR262C, strain YPT6, hits give low values 1.02 | S. cerevisiae deletion strains, locus YLR268W, strain sec22, hits give low values 0.986 | S. cerevisiae deletion strains, locus YLR320W, strain mms22, hits give low values 0.991 | S. cerevisiae deletion strains, locus YLR330W, strain CHS5, hits give low values 1.02 | S. cerevisiae deletion strains, locus YLR342W, strain FKS1 (second series), hits give low values 0.988 | S. cerevisiae deletion strains, locus YLR342W, strain FKS1, hits give low values 0.992 | S. cerevisiae deletion strains, locus YLR357W, strain rsc2, hits give low values 0.966 | S. cerevisiae deletion strains, locus YLR370C, strain arc18, hits give low values 1.01 | S. cerevisiae deletion strains, locus YLR371W, strain rom2, hits give low values 0.993 | S. cerevisiae deletion strains, locus YLR384C, strain iki3, hits give low values 1.01 | S. cerevisiae deletion strains, locus YLR418C, strain cdc73, hits give low values 1 | S. cerevisiae deletion strains, locus YML016C, strain PPZ1, hits give low values 1.02 | S. cerevisiae deletion strains, locus YML032C, strain rad52, hits give low values 0.986 | S. cerevisiae deletion strains, locus YML120C, strain ndi1, hits give low values 0.989 | S. cerevisiae deletion strains, locus YML124C, strain tub3, hits give low values 0.993 | S. cerevisiae deletion strains, locus YMR058W, strain fet3, hits give low values 1.01 | S. cerevisiae deletion strains, locus YMR078C, strain ctf18, hits give low values 1 | S. cerevisiae deletion strains, locus YMR125W, strain sto1, hits give low values 1.01 | S. cerevisiae deletion strains, locus YMR129W, hits give low values 1 | S. cerevisiae deletion strains, locus YMR205C, strain PFK2, hits give low values 1.01 | S. cerevisiae deletion strains, locus YMR223W, strain ubp8, hits give low values 0.987 | S. cerevisiae deletion strains, locus YMR231W, strain pep5, hits give low values 0.992 | S. cerevisiae deletion strains, locus YMR263W, strain SAP30, hits give low values 1.04 | S. cerevisiae deletion strains, locus YMR307W, strain GAS1, hits give low values 1.02 | S. cerevisiae deletion strains, locus YNL067W, strain RPL9B, hits give low values 1.04 | S. cerevisiae deletion strains, locus YNL071W, strain lat1, hits give low values 0.998 | S. cerevisiae deletion strains, locus YNL128W, strain TEP1, hits give low values 1.05 | S. cerevisiae deletion strains, locus YNL153C, strain GIM3, hits give low values 1.02 | S. cerevisiae deletion strains, locus YNL183C, strain NPR1, hits give low values 0.995 | S. cerevisiae deletion strains, locus YNL209W, strain ssb2, hits give low values 1 | S. cerevisiae deletion strains, locus YNL233W, strain BNI4, hits give low values 1.02 | S. cerevisiae deletion strains, locus YNL248C, strain rpa49, hits give low values 0.99 | S. cerevisiae deletion strains, locus YNL250W, strain rad50, hits give low values 0.985 | S. cerevisiae deletion strains, locus YNL271C, strain bni1, hits give low values 0.986 | S. cerevisiae deletion strains, locus YNL298W, strain CLA4, hits give low values 0.994 | S. cerevisiae deletion strains, locus YNL307C, strain MCK1, hits give low values 0.987 | S. cerevisiae deletion strains, locus YNL322C, strain KRE1 (second series), hits give low values 0.989 | S. cerevisiae deletion strains, locus YNL322C, strain KRE1, hits give low values 1.03 | S. cerevisiae deletion strains, locus YNR049C, strain mso1, hits give low values 1.02 | S. cerevisiae deletion strains, locus YNR052C, strain pop2, hits give low values 0.995 | S. cerevisiae deletion strains, locus YOL006C, strain TOP1, hits give low values 1.09 | S. cerevisiae deletion strains, locus YOL012C, strain htz1 1.45 | S. cerevisiae deletion strains, locus YOL147C, strain pex11, hits give low values 0.993 | S. cerevisiae deletion strains, locus YOR001W, strain rrp6, hits give low values 1.01 | S. cerevisiae deletion strains, locus YOR061W, strain CKA2, hits give low values 1.01 | S. cerevisiae deletion strains, locus YOR069W, strain VPS5, hits give low values 1.01 | S. cerevisiae deletion strains, locus YOR070C, strain gyp1, hits give low values 1 | S. cerevisiae deletion strains, locus YOR080W, strain dia2, hits give low values 0.995 | S. cerevisiae deletion strains, locus YOR083W, strain WHI5, hits give low values 0.994 | S. cerevisiae deletion strains, locus YOR106W, strain vam3, hits give low values 1.02 | S. cerevisiae deletion strains, locus YOR136W, strain idh2, hits give low values 0.991 | S. cerevisiae deletion strains, locus YOR144C, strain elg1, hits give low values 0.999 | S. cerevisiae deletion strains, locus YOR184W, strain ser1, hits give low values 0.983 | S. cerevisiae deletion strains, locus YOR231W, strain MKK1, hits give low values 1.08 | S. cerevisiae deletion strains, locus YOR265W, strain rbl2, hits give low values 1.01 | S. cerevisiae deletion strains, locus YOR270C, strain vph1, hits give low values 1.06 | S. cerevisiae deletion strains, locus YOR290C, strain snf2, hits give low values 0.998 | S. cerevisiae deletion strains, locus YOR316C, strain cot1, hits give low values 0.992 | S. cerevisiae deletion strains, locus YPL051W, strain arl3, hits give low values 1.01 | S. cerevisiae deletion strains, locus YPL055C, strain LGE1, hits give low values 1.06 | S. cerevisiae deletion strains, locus YPL078C, strain atp4, hits give low values 1.02 | S. cerevisiae deletion strains, locus YPL106C, strain sse1, hits give low values 0.973 | S. cerevisiae deletion strains, locus YPL240C, strain hsp82, hits give low values 0.996 | S. cerevisiae deletion strains, locus YPL241C, strain CIN2, hits give low values 1.02 | S. cerevisiae deletion strains, locus YPL256C, strain CLN2, hits give low values 1.05 | S. cerevisiae deletion strains, locus YPR119W, strain clb2, hits give low values 0.996 | S. cerevisiae deletion strains, locus YPR141C, strain kar3, hits give low values 0.993 | S. cerevisiae deletion strains, locus YPR163C, strain tif3, hits give low values 0.99 | S. cerevisiae deletion strains, locus YPR167C, strain met16, hits give low values 0.991 | S. cerevisiae deletion strains, strain wtn01, hits give low values 0.987 | S. cerevisiae strains, strain wild type, hits give low values 1.01
